Data: PubChem BioAssay
Active and inactive are the calls of the source.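 The calls were made as follows: active = at least 20% inhibition of 6-phosphogluconate dehydrogenase activity; inactive = the rest.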 Where a SMILES comes first, the peptide text is derived from it. Bridges are numbered along the chain shown (N, C = ends). [ ]: non-standard residue; d: D form. The star is where a group is joined. ξ: configuration not given here. ξDab(CH2SO3H) = NC(CCNCS(=O)(=O)O)C(=O)O; Octanoyl(6-Me) = CCC(C)CCCCC(=O)*; Dab = NCC[CH](N)C(=O)O

These compounds were tested against 6-phosphogluconate dehydrogenase, decarboxylating (Homo sapiens) (UniProt P52209) (assay: 6PGD enzyme inhibitors, primary screen, biochemical, human, recombinant enzyme, NADPH absorbance (AID 1159550)). Details: recombinant 6PGD, NADPH absorbance 341 nm; at 10 µM; hits give high values.
Chain of 6-phosphogluconate dehydrogenase, decarboxylating (Homo sapiens) (P52209 whole entry, looked up): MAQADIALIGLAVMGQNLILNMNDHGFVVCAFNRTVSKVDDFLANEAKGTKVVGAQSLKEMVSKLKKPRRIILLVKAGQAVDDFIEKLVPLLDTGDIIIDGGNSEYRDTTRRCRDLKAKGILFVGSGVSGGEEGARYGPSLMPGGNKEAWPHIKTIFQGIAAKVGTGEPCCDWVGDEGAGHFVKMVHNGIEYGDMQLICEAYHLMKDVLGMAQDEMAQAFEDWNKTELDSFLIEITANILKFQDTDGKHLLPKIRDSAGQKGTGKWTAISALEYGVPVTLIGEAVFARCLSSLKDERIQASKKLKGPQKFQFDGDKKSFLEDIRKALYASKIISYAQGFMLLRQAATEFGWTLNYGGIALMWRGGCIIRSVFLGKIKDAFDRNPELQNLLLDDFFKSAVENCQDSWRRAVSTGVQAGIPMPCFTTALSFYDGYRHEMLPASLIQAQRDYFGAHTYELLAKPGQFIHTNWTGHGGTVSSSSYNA

Row | Compound | inhibition
1 | CN[C@H]1[C@@H](O[C@@H]2[C@@H](O[C@H]3[C@H](O)[C@@H](O)[C@H](N=C(N)N)[C@@H](O)[C@@H]3N=C(N)N)O[C@H](C)[C@@]2(O)C=O)O[C@H](CO)[C@@H](O)[C@@H]1O | 6.7% (inactive)
2 | CC(=O)NC(Cc1c[nH]c2ccccc12)C(N)=O (configuration not stated) | -11.6% (inactive)
3 | C=C[C@@H](C1=CC(=O)C(OC)=CC1=O)c1ccccc1 | -0.743% (inactive)
4 | CC12CCC3c4ccc(OC(=O)c5ccccc5)cc4CCC3C1CCC2=O (configuration not stated) | -9.5% (inactive)
5 | C=CC(C)(CCC1C(=C)CC(OC(C)=O)C2C(C)(C)CCCC12C)OC(C)=O (configuration not stated) | 11.4% (inactive)
6 | O=C/C=C/c1ccc(O)cc1 | 1.58% (inactive)
7 | COc1c(C(=O)O)ccc2c1CCC(C)(C)O2 | 17.1% (inactive)
8 | CCCCCCCCCCCCC(C(=O)O)C(C)C(=O)O (configuration not stated) | -10.3% (inactive)
9 | COc1cc(OC)c2oc(-c3ccc(OC)c(OC)c3)c(O)c(=O)c2c1 | -1.17% (inactive)
10 | CC(C)=CCc1c(O)cc(C)oc1=O | -5.39% (inactive)
11 | CC(C)=CCC[C@@H](C)[C@H]1CC[C@@]2(C)C3=C(CC[C@]12C)[C@@]1(C)CC[C@H](O)C(C)(C)[C@@H]1CC3 | 14.5% (inactive)
12 | O=c1c(O)cc([C@H]2Oc3cc(O)cc(O)c3C[C@H]2O)cc2c([C@H]3Oc4cc(O)cc(O)c4C[C@H]3O)cc(O)c(O)c12 | 31.2% (active)
13 | COC(=O)C[C@H]1C(C)(C)C2(Cl)O[C@@]34CC2C(=O)[C@]1(C)C3CC[C@]1(C)C4=CC(=O)O[C@H]1c1ccoc1 (some centres not stated) | 6.04% (inactive)
14 | CC(=O)Oc1ccc2c(c1)CCC1C2CCC2(C)C(OC(C)=O)CCC12 (configuration not stated) | 3.64% (inactive)
15 | C=C1C(=O)OC2C[C@]3(C)[C@H](C(C)=CC[C@@H]3O)[C@@H](O)C12 (some centres not stated) | 18.1% (inactive)
16 | CC(=O)N[C@H]1[C@H]([C@H](O)[C@H](O)CO)O[C@](O)(C(=O)O)C[C@@H]1O | -6.71% (inactive)
17 | COC(=O)C[C@H]1C(C)(C)C(=O)[C@@H]2CC3C4=CC(=O)O[C@@H](c5ccoc5)[C@]4(C)CC[C@@H]3[C@@]1(C)C2=O (some centres not stated) | 12.7% (inactive)
18 | COc1cc(O)cc(/C=C/c2ccccc2)c1 | 10.9% (inactive)
19 | CC[C@@H](CC[C@@H](C)[C@H]1CC[C@H]2[C@@H]3CC=C4C[C@@H](O)CC[C@]4(C)[C@H]3CC[C@]12C)C(C)C | 10.4% (inactive)
20 | CC(CCC(=O)O)C1CCC2C3CCC4CCCCC4(C)C3CCC12C (configuration not stated) | 14% (inactive)
21 | Nc1nc2[nH]c(=O)c(=O)[nH]c2c(=O)[nH]1 | 13.8% (inactive)
22 | CCOC(=O)c1c(C)cc(O)c(C)c1O | -2.48% (inactive)
23 | CC(=O)Oc1ccc2c(c1C(C)C)CCC1C(C)(C)CCCC21C (configuration not stated) | 2.45% (inactive)
24 | COc1ccc(-c2cc(=O)c3c(O)cc(O[C@H]4O[C@H](CO[C@@H]5O[C@@H](C)[C@H](O)[C@@H](O)[C@H]5O)[C@@H](O)[C@H](O)[C@H]4O)cc3o2)cc1 | 17.5% (inactive)
25 | CC[C@H]1OC(=O)[C@H](C)[C@@H](O[C@H]2C[C@@](C)(OC)[C@@H](O)[C@H](C)O2)[C@H](C)[C@@H](O[C@@H]2O[C@H](C)C[C@H](N(C)C)[C@H]2O)[C@](C)(O)C[C@@H](C)[C@@H]2NC(COCCOC)O[C@H]([C@H]2C)[C@]1(C)O (some centres not stated) | 5.47% (inactive)
26 | CC(C)(O)[C@@H]1Cc2cc3ccc(=O)oc3cc2O1 | -0.979% (inactive)
27 | CCC(C)CCCCC(=O)NC(CCNCS(=O)(=O)O)C(=O)NC(C(=O)NC(CCNCS(=O)(=O)O)C(=O)NC1CCNC(=O)C(C(C)O)NC(=O)C(CCNCS(=O)(=O)O)NC(=O)C(CCNCS(=O)(=O)O)NC(=O)C(CC(C)C)NC(=O)C(CC(C)C)NC(=O)C(CCNCS(=O)(=O)O)NC1=O)C(C)O (configuration not stated) ({Octanoyl(6-Me)}-[ξDab(CH2SO3H)]T[ξDab(CH2SO3H)][Dab][ξDab(CH2SO3H)]LL[ξDab(CH2SO3H)][ξDab(CH2SO3H)]T; lactam 4-C; configuration not given here) | 17.5% (inactive)
